In PubChem BioAssay (NCI):
Compounds without any hit were thinned out: in the full panel of roughly 83,000, 20% have a hit.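 Testing used 96-well plates and a 48-hour single-concentration exposure. Example: -40 means 40% of the starting cells died.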 Values without a mark were called inactive. Calls of active or inactive are those of the source.

Tested on: SK-MEL-28 melanoma
Test: NCI-60 one-dose screen, 48 h (100 = growth as untreated, 0 = no growth, -100 = all killed)
Settings: 10 µM unless noted
Protocol: Growth inhibition of the SK-MEL-28 human tumor cell line is measured as a screen for anti-cancer activity. Cells are grown in 96 well plates and exposed to the test compound for 48 hours. Compounds are tested at a single concentration, which is 10^-5 M for most compounds. The reported endpoint is percent growth (GI% or GIPRCNT), where numbers from 0 - 100% represent growth inhibition, and numbers from -100% - 0 represent cell death. For example, a value of 40 represents 60% growth inhibition. A value of 0 means no net growth occurred over the course of the experiment. A value of -40 indicates 40% of cells at the beginning of the experiment died by the end of the experiment. A value of -100 means all cells are dead at the end of the experiment.
NCI-60 Human Tumor Cell Lines Screen was performed using the standard one-dose NCI protocol, which is described in more detail at https://dtp.cancer.gov/discovery_development/nci-60/default.htm.
Compounds with GIPRCNT values below 10 were considered active. Activity score was based on GIPRCNT using the following formula: […]
Score is 0 for GIPRCNT values of 100 or above, 50 for GIPRCNT values of 0, and 100 for GIPRCNT values of -100.

First: COc1cc(/C=C\c2cc(OC)c(OC)c(OC)c2)cc(N)c1OC
Second: COc1ccc(C(=O)c2cc(OC)c(OC)c(OC)c2)cc1O
The growth of the first is higher: 97.6% for the first, 57.6% for the second.

Going from `COc1cc2cc(CN3CCN(c4nccc(-c5ccc6ccccc6c5)n4)CC3)c(=O)[nH]c2cc1OC` to `COc1ccc2[nH]c(=O)c(CN3CCN(c4nccc(-c5ccc(Cl)cc5)n4)CC3)cc2c1`, the growth falls from 102% to 95.8%.

Compared with `O=C1Nc2cc(Cl)ccc2/C1=C\c1c(-c2ccc(F)cc2)nc2ccccn12`, `O=C1Nc2cc(-c3cccc(O)c3)ccc2/C1=C/c1ccc[nH]1` is lower in growth: 28.2% for the first, 16.4% for the second.

First: Nc1ccccc1NC(=O)c1ccc(-n2nc(-c3ccccc3)c3ccccc32)cc1
Second: Nc1c(C(=O)Nc2ccnc3ccccc23)sc2nc3c(cc12)CN(Cc1ccccc1)CC3
The growth of the first is lower: 99.7% for the first, 102% for the second.

First: COc1cc(NCCCCCNC(C)(C)C)c2ncccc2c1
Second: COc1cc(/C=N/O)nc(-c2ccccn2)c1
The growth of the first is higher: 107% for the first, 18.2% for the second.

Compared with `CC(C)(C)c1cc(/C=N/NC(=O)c2ccccc2NC(=O)c2cccs2)c(O)c(C(C)(C)C)c1`, `O=C(Cc1ccc(/C=C/C(=O)c2nccs2)cc1)Nc1ccccc1` is higher in growth: 51.5% for the first, 105% for the second.

Compared with `Nc1c(C(=O)Nc2cccc3cnccc23)sc2nc3c(cc12)CN(Cc1ccccc1)CC3`, `O=C(CCN1CCCC1)Nc1ccc2c(NCCCc3ccccc3)c3ccccc3nc2c1` is lower in growth: 111% for the first, 66.1% for the second.

Compared with `COc1cc(/C(C)=C(\c2ccc(Cl)cc2)c2ccc(OCCN3CCCC3)cc2)ccc1F`, `CCNC(=O)Oc1ccc(/C(=C(\C)c2ccccc2)c2ccc(OCCCN(C)C)cc2)cc1` is lower in growth: 69.3% for the first, 58% for the second.

Compared with `C=CCN1C(=O)/C(=C/C(=O)OC)S/C1=N\NC(=O)c1cc2ccc1/C=C\c1ccc(cc1)/C=C\2`, `CCOC(=O)c1ccc2c(c1)ncn2-c1ccc(NC(=O)Nc2cccc(C)c2)cc1` is lower in growth: 102% for the first, 88.7% for the second.

Going from `COc1cc2nc(-c3ccc(C(F)(F)F)cc3)cc(OCCN3CCCCC3)c2cc1OC` to `COc1cc2nc(-c3ccc(Cl)cc3)cc(OCCCN3CCOCC3)c2cc1OC`, the growth falls from 70.2% to 60.1%.

First: O=C1c2cccc3c(-c4ccc5c(c4)ncn5C4CCCCC4)ccc(c23)C(=O)N1CCO
Second: O=C1Nc2cc(-c3cccc([N+](=O)[O-])c3)ccc2/C1=C/c1ccc[nH]1
The growth of the first is higher: 116% for the first, 106% for the second.

Going from `CSc1nc2sc3cccc(Cl)c3n2c(=N)c1C#N` to `N#C/C(=C\c1ccc([N+](=O)[O-])s1)c1nc2cc(Br)ccc2s1`, the growth falls from 115% to 12%.

First: CCOC(=O)CCN(CC(C)C)C(=S)Nc1ccccc1
Second: CCCC/C=N/NC(=S)NCc1ccccc1
The growth of the first is higher: 106% for the first, 98.2% for the second.

Going from `O=C1Nc2cc(-c3ccc(NS(=O)(=O)c4ccccc4)cc3)ccc2/C1=C/c1ccc[nH]1` to `CCOc1cccc(-c2nc(N)nc(Nc3ccccc3SSc3ccccc3Nc3nc(N)nc(-c4cccc(OCC)c4)n3)n2)c1`, the growth falls from 108% to 93.6%.

First: CN1CCN(CCNc2nccc(-c3c(-c4cccc(O)c4)nc4sccn34)n2)S1(=O)=O
Second: CN1C(=O)NC(c2ccc3c(c2)OCO3)C=C1c1ccccc1 (stereo not given)
The growth of the first is lower: 15% for the first, 106% for the second.

First: OCc1cnccc1NCCCOc1ccccc1
Second: COC1=CC(=O)c2ccccc2C1=O
The growth of the first is higher: 109% for the first, 90% for the second.

First: COc1ccc(C(=O)c2cc(C)c(OC)c(C)c2)c(OC)c1NC(C)=O
Second: Cc1c(C(=O)NCCC(=O)NO)sc2ncnc(Nc3ccc(NC(=O)Nc4cccc(C(F)(F)F)c4)cc3)c12
The growth of the first is lower: 49.5% for the first, 110% for the second.

For `O=C1/C=C/[C@@H](O)[C@@H]2C[C@@H](O)C[C@H]2/C=C/CCC[C@H](CCc2cccc3ccccc23)O1`, the growth was 2.17% (active).
With `CC(=O)[C@H]1CCC/C=C/[C@@H]2C[C@H](O)C[C@H]2[C@H](O)/C=C/C(=O)O1` the growth was -16.6% (active).
For `O=C1c2ccc3c4c(ccc(c24)C(=O)N1CCCNCc1ccccc1)C(=O)N(CCCNCc1ccccc1)C3=O`, the growth was -95.9% (active).
With `CCCCCCOc1ccc(/C=N/Nc2cc(C)nc3ccc(Cl)cc23)cc1` the growth was -30.3% (active).
In the case of `C=C1C(=O)O[C@H]2[C@H]1CC/C(COC(=O)NCCc1c[nH]c3ccc(OC)cc13)=C\CC[C@@]1(C)O[C@@H]21`, the growth is reported as -10.8% (active).

Compound `CC(=O)c1ccc(NS(=O)(=O)c2cccc(C(=O)Nc3ccc(Br)cc3)c2)cc1` has a growth of 77.9% [25 µM].
